From PubChem
Only some compounds are listed: those with a hit (about 4% of all), similar ones and a draw of the others.
BoNT F protease: blocks Botulinum neurotoxin F light chain protease; Multiplex microsphere protease cleavage assay, flow cytometry; inhibition, % at 10 µM; actives 0.22% (n = 360,000); AID 588497; in the data active = inhibition above about 35%, passing the limit was not always enough; inconclusive = no clear call, values can overlap the other calls; also: plate controls were buffer without enzyme for full effect and enzyme alone for no effect
MazEF act: increases E. coli MazEF RNase cleavage of RNA; actives 0.32% (n = 350,000); P0AE70; FAM/BHQ RNA-DNA oligo cleavage fluorescence, 5 h; activation, % at 20 µM; in the data active = activation above about 50%
Target sequence (P0AE70 whole entry, looked up): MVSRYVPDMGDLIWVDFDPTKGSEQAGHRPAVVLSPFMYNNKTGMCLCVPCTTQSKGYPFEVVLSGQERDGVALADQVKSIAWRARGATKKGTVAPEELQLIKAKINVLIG
Bead autofluor: counter-screen for toxin protease inhibitors: compound fluorescence. compound autofluorescence counterscreen, microsphere flow cytometry; stronger effect = higher value. fluorescence intensity (test concentration not listed). actives 3.1% (n = 360,000). AID 624483; in the data active = fluorescence intensity above about 16000; inconclusive = no clear call, values can overlap the other calls
Anthrax LF inh2: blocks Bacillus anthracis lethal factor protease; P15917; multiplex microsphere protease cleavage assay, LF; inhibition, % at 10 µM; actives 0.12% (n = 360,000); AID 588501; also: plate controls were buffer without enzyme for full effect and enzyme alone for no effect
DUSP3 inh: DUSP3 (human) phosphatase inhibition | recombinant VHR phosphatase, pNPP absorbance | inhibition, % at 13.3 µM | actives 0.52% (n = 290,000); in the data active = inhibition above about 50%
Target sequence (P51452 whole entry, looked up): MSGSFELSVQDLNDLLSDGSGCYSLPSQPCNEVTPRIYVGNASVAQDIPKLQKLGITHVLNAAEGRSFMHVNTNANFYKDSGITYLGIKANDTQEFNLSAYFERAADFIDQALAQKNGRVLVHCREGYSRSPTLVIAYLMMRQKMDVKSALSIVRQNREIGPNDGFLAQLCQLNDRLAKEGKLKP
BoNT-A LC inh2: BoNT A light chain protease inhibition. multiplex microsphere protease substrate cleavage, flow cytometry. inhibition, % at 10 µM. actives 0.17% (n = 360,000); also: plate controls were buffer without enzyme for full effect and enzyme alone for no effect
Active calls of the source: *; ? = inconclusive; · = no result given; + = active, no number. Rule as the data show it, unless noted: active = inhibition above about 30%; inconclusive = no clear call, values can overlap the other calls; inactive = below that.

SMILES	BoNT F protease	MazEF act	Bead autofluor	Anthrax LF inh2	DUSP3 inh	BoNT-A LC inh2
COc1cc2nc(/C=C/c3cc(OC)c(OC)c(OC)c3)sc2cc1SC	13	2	3237	21	46	54*
O=C(Nc1ccc(S(=O)(=O)N2CCCc3ccccc32)cc1)C1CCCO1 (stereo not drawn)	-3	0	17480*	-3	-15	-6
O=C(CCCn1c(SCC(=O)NCC2CCCO2)nc2ccccc2c1=O)NCC1CCCO1 (stereo not drawn)	-4	3	20974*	-1	25	-2
O=C(Cn1c(C(=O)NCCCN2CCOCC2)cc2sccc21)c1ccccc1	-2	5	24194*	-2	-7	-3
CCOC(=O)N1CCC(n2c(SCC(=O)NCc3ccco3)nc3ccsc3c2=O)CC1	-1	-4	23599*	-3	-2	-1
COc1cccc2cc(-c3nnc(SCC(=O)Nc4cc(C(F)(F)F)ccc4Cl)n3N)oc12	-3	9	23578*	3	-30	-2
Oc1ccc2ccccc2c1/C=N/Nc1nnc(-c2ncc[nH]2)c2ccccc12	-7	65*	9066	14	15	6
CC(C)C1C(=O)N(Cc2cn(CCC3OCCO3)nn2)CCS(=O)(=O)N1Cc1ccc(-c2ccc(Cl)cc2)cc1 (stereo not drawn)	-6	25	3809	7	·	0
CC1(C)CC(=O)c2cnc(NCC3CCCO3)nc2C1 (stereo not drawn)	-4	-6	2294	-2	16	0
O=C(Nc1ccc2c(c1)OCCO2)c1cccnc1Oc1ccccc1	-4	-5	5964	0	21	0
NS(=O)(=O)c1ccc(NC(=O)CSc2ccc3ccccc3n2)cc1	-2	12	16858*	-1	6	-1
COCCOC(=O)c1c(C)oc2ccc(OC(=O)COc3c(F)c(F)c(F)c(F)c3F)cc12	6	-7	22277*	-1	-2	2
O=C1NC(c2ccncc2)C(C(=O)c2cccs2)C(O)(C(F)(F)F)N1 (stereo not drawn)	2	-4	9527	-8	9	0
CCCn1c(SCC(=O)N2CCCC2=O)nc2ccccc2c1=O	0	-5	?	0	·	-1
O=C(c1ccc(Cl)cc1)N(Cc1ccc(Br)cc1)N1C(=O)CCC1=O	-6	11	4462	-4	29	0
O=C(Nc1ccccc1)c1ccc(NCCc2ccccc2)c([N+](=O)[O-])c1	-4	+	2010	2	14	0
COc1ccc(-c2cc(C(=O)NCCc3ccccc3)no2)cc1OC	2	2	20927*	-1	-16	4
COc1ccccc1CNC(=O)c1ccc(-c2ccccc2)cc1	-6	-1	2499	2	18	0
CC(=O)Nc1ccc(NC(=O)CSc2nnc(-c3ccco3)n2Cc2ccco2)cc1	1	-4	11417	0	7	0
Cc1cccc(NC(=O)COc2ccccc2)c1	-14	0	26330*	-1	7	-11
CN(CC(=O)Nc1ccc(C#N)cc1)Cc1ccc(Cl)cc1	-4	-1	4961	-2	36	-2
N#Cc1c(N)nc2c(c1-c1ccccc1)CCCC2	3	-3	21448*	-9	7	?
COc1cccc(C2=NN(C(=O)c3ccccc3)C(O)(C(F)(F)F)C2)c1 (stereo not drawn)	32	-10	4472	4	-10	3
CCOc1ccc(NS(=O)(=O)c2cc3c4c(c2)CCN4C(=O)CC3)cc1	-11	1	5761	-2	·	0
COc1ccc(C2CC(c3ccccc3)=NN2S(=O)(=O)c2ccccc2)c(OC)c1 (stereo not drawn)	1	-5	5484	0	-4	-1
SMILES	BoNT F protease	MazEF act	Bead autofluor	Anthrax LF inh2	DUSP3 inh	BoNT-A LC inh2
CC(=O)Nc1cccc(-c2nnc(SCC(=O)N3CCCCC3)n2C)c1	-3	-2	24749*	0	-9	-2
O=C(NNC(=O)c1ccncc1)c1ccncc1	0	2	22444*	-9	0	-1
CCc1ccc(/C=C2/SC(N3CCOCC3)=NC2=O)cc1	-3	7	5431	-5	2	0
O=C1CC(c2ccco2)CC(O)=C1C=Nc1cc(Cl)ccc1O (stereo not drawn)	22	-29	4222	1	-2	1
Cc1ccc(N(c2ncnc(N)c2[N+](=O)[O-])C2CCCCC2)cc1	1	4	23258*	0	14	0
CN(Cc1ccco1)C(=O)CSc1nn2c(=O)c(C(C)(C)C)nnc2s1	0	-11	3780	-7	·	0
CCN(CC)c1nc2n(c(=O)n1)CCN2CC	1	1	21466*	-2	27	2
Cc1ccc(-n2nc3c(=O)n(CCCC(=O)NCc4ccc(C)o4)nc(C)c3c2C)cc1	3	1	5314	10	-9	2
